HT1080NT lethal – kills 2HG-producing HT-1080-NT fibrosarcoma cells. HT-1080-NT fibrosarcoma viability, CellTiter-Glo ATP luminescence, 48 h. Potency, µM (highest dose often 46.1 µM), inactives show top-dose activity, negative = less viability, most hits filed as cytotoxic. 360,000 tested, 1.6% active;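 also: NT is the 2HG producing partner of a matched IDH1 knockdown line; 0% = DMSO-treated cells and -100% = media-only wells without cells; nearly all actives have a fitted effect of over 55% in size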
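Luminescent CellTiter-Glo readout after 48 hours of compound exposure at 37 degrees C defined viability of HT-1080-NT cells. Activity was normalized to DMSO wells and cell-free media wells; concentration-response curves were fitted and assigned curve classes.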
MCF10A rereplic – DNA re-replication induction in MCF 10a cells; MCF 10A DNA re-replication, Hoechst nuclear intensity, 48 h; 350,000 tested, 2.9% active; Potency, µM (highest dose often 46.1 µM), for inactives: at the top dose activity, positive = re-replication, actives largely listed as activators; also: % of control where 0% means no effect; nearly all actives have a fitted effect of over 50% in size
HT1080 IDH1KD tx – toxicity to HT-1080 IDH1 knockdown cells (counter line); Potency, µM (series often up to 46.1 µM), without a hit: at the top dose activity, negative = toxicity, hits mostly cytotoxic; HT-1080 IDH1 knockdown viability, ATP luminescence, 48 h; 360,000 tested, 2% active;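 also: 0% = DMSO wells and -100% = cell-free medium wells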
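Using the IDH1-knockdown HT-1080 line run in the same batch and compound series as the NT line, viability after 48 h at 37 °C was determined by CellTiter-Glo luminescence and expressed as % activity.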
KB-V1 MDR tox – kills drug-selected multidrug resistant KB-V1 cells; KB-V1 MDR cells viability, CellTiter-Glo, 72 h; Potency, µM (doses to about 46.1 µM), usual class: cytotoxic; 400,000 tested, 3.4% active; AID 1347076; also: % is scaled to controls: 0 for no effect and ±100 for the full control effect; nearly all actives have a fitted effect of over 60% in size
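Potencies derive from concentration-effect curves fitted to normalized luminescence (CellTiter-Glo) of KB-V1 cells treated for 72 h at 37 degrees C in phenol-red-free DMEM containing 10% FBS.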
KB-3-1 tox – kills parental KB-3-1 adenocarcinoma cells; KB-3-1 viability, CellTiter-Glo ATP luminescence, 72 h; Potency, µM (titrated, usually from 46.1 µM), hits mostly cytotoxic; 400,000 tested, 1.4% active; AID 1347075; also: % is scaled to controls: 0 for no effect and ±100 for the full control effect; nearly all actives have a fitted effect of over 60% in size
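Cells are dispensed, compounds pinned in, plates held at 37 °C for 72 h, then CellTiter-Glo is added and luminescence read after 10 minutes. Cell line: parental KB-3-1 in phenol-red-free DMEM, 10% FBS.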
SW480 rerep – induces DNA re-replication in SW480 colon adenocarcinoma cells; 340,000 tested, 1.8% active; SW480 DNA re-replication, Hoechst DNA content imaging, 48 h; Potency, µM (series often up to 46.1 µM), without a hit: at the top dose re-replication activation, usual class: activators; also: % of control where 0% means no effect; nearly all actives have a fitted effect of over 55% in size
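Treated cells incubate 48 hr (37 C, 5% CO2), are stained 40 min with Hoechst, and nuclear fluorescence is enumerated; a rise in nuclei with high DNA signal marks re-replication.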
Starred values were filed as active, the others as inactive; i = inactive; ? = inconclusive; . = no result shown; [ ] = remark or other dose. The list is not random: actives were taken first. Their share in the collection is about 7.9%. Calls follow the shape of the dose curve; as a rule, active = well fitted curve in the direction sought with a large enough effect; inconclusive = small, poorly fitted or top-dose-only effect, or another doubt; inactive = no such curve, though single readings can be large; an effect the other way counts as inactive or inconclusive. Potency is read from the fitted curve at half-maximal effect.

SMILES	HT1080NT lethal	MCF10A rereplic	HT1080 IDH1KD tx	KB-V1 MDR tox	KB-3-1 tox	SW480 rerep
CCCN1C/C(=C/c2cccc([N+](=O)[O-])c2)C(=O)/C(=C/c2cccc([N+](=O)[O-])c2)C1	-5%	0.92µM*	23µM*	?	?	1.6µM*
Cc1ccnc(NC(=O)c2ccc3c(c2)NC(=O)C(C)S3)c1 (stereo not given)	-6%	3%	-16%	i	18µM*	5%
COc1ccccc1CNC(=O)Cc1ccc(Br)cc1	-12%	?	-24%	23µM*	i	.
CN(C)CCCNC(=O)C[C@H]1C[C@H](C(=O)N2CCCCC2)[C@@]2(C)c3[nH]c4cc(-c5ccco5)ccc4c3CCN2C1=O	?	?	-19%	i	i	2.1µM*
CCOC(=O)CCN(Cc1cccs1)S(=O)(=O)c1ccc(Cl)cc1	-1%	0%	3%	15µM*	i	-7%
Cc1ccc(-c2c(C)n3c4c(=O)n(C)c(=O)n(C)c4nc3n2-c2cccc(O)c2)cc1	.	.	.	18µM*	?	.
Cc1cc2ncn(/N=C/c3ccc([N+](=O)[O-])s3)c2cc1C	-2%	-5%	-6%	?	i	?
Cn1c(=O)c([N+](=O)[O-])c(-n2ccnc2)c2ccccc21	16µM*	?	26µM*	i	?	?
CCOC(=O)[C@@H]1[C@H]2COc3ccccc3[C@@H]2N2C(=O)N(c3cccc(Cl)c3)C(=O)[C@@]12C	0%	2%	1%	?	i	?
COc1ccc(CCNC(=O)CSc2nc3c(c(=O)n(C)c(=O)n3C)n2C(C)C)cc1OC	9%	-2%	17%	i	i	-4%
Fc1cccc2sc(Nc3nc4cc5c(cc4s3)OCO5)nc12	?	10µM*	?	i	i	-10%
c1coc(-c2cc(C3CCNCC3)[nH]n2)c1	-3%	0%	-5%	i	i	?
O=C(c1ccccc1)N1CCCC(C(=O)N2CCCCCC2)C1 (stereo not given)	-2%	0%	-7%	21µM*	i	-10%
CCC1(c2ccc(F)cc2)NC(=O)N(CC(=O)N2CC(=O)Nc3ccccc32)C1=O (stereo not given)	2%	0%	1%	i	i	-5%
Cc1csc(NC(=O)c2cc3c(s2)CCCC3)n1	-22%	-8%	-26%	i	i	10%
COc1ccc(OC)c(NC(=O)CSc2nnc(-c3cccnc3)s2)c1	18µM*	14%	18µM*	i	i	11%
COc1cc2c(cc1OC)CN(CC(=O)Nc1ccc(S(=O)(=O)N(C)C)cc1)CC2	-1%	2%	-8%	?	i	-14%
CNC(=S)N(C)/N=C1/C(=O)N(Cc2c(Cl)cccc2Cl)c2ccccc21	-11%	18µM*	-13%	?	i	?
COc1ccc(CCNC(=O)C(=O)c2cn(CC(=O)N3CCCC3)c3ccccc23)cc1	-4%	.	1%	i	i	.
O=C1c2ccc3c4c(ccc(c24)C(=O)N1CCCCO)C(=O)N(CCCCO)C3=O	23µM*	?	12µM*	?	3.7µM*	?
CCSc1nnc(NC(=O)c2cc(C)nc3ccccc23)s1	-1%	2%	-1%	i	i	-7%
CC(=NNC(=S)N1CC2CCC(CC2)C1)c1ccncn1	16µM*	45%	?	i	?	?
CCOC(=O)c1c(C)[nH]c(C)c1S(=O)(=O)N(C)CC(=O)N1CCN(c2ccccc2OC)CC1	.	.	.	?	i	.
Cc1nnc(SCC(=O)Nc2ccc(S(N)(=O)=O)cc2)n(N)c1=O	8%	-3%	1%	i	?	-6%
COc1cc(C(=O)N(C)CC(=O)Nc2cccc(F)c2)ccc1OCc1ccccc1	-3%	-2%	-6%	i	i	-4%
SMILES	HT1080NT lethal	MCF10A rereplic	HT1080 IDH1KD tx	KB-V1 MDR tox	KB-3-1 tox	SW480 rerep
Cc1ccc(/C=C/C(=O)N2CCN(c3ccc(F)cc3)CC2)o1	3%	?	0%	18µM*	?	-1%
CN(N=Cc1ccccc1)C(=S)Nc1ccccc1	-1%	.	9%	i	i	.
NCCCC(N)CC(=O)NCC1NC(=O)C(CO)NC(=O)C(N)CNC(=O)C(C2CCN=C(N)N2)NC(=O)/C(=C/NC(N)=O)NC1=O (stereo not given)	.	7%	.	.	.	1%
COc1ccc(CCNC(=O)c2cccc(C(=O)NCCc3ccc(OC)cc3)n2)cc1	1%	13%	1%	18µM*	i	-3%
CCOCCCn1c(=NC(=O)c2ccco2)c(C(=O)OCC)cc2c(=O)n3cccc(C)c3nc21	0%	?	-1%	?	i	1.6µM*
O=C(N/N=C/c1ccc2c(c1)OCO2)c1cc(-c2ccco2)nc2ccccc12	4.1µM*	?	3.7µM*	?	?	15µM*
C=CC[C@H](CC(=O)N(CCO)Cc1ccccc1)C(=O)N[C@H](C)COC(=O)[C@@H](CC=C)CC(=O)OC(C)(C)C	6%	-15%	8%	i	i	-8%
C[C@H]1c2cccc(O)c2C(=O)C2C(=O)C3(O)C(=O)C(C(N)=O)C(=O)[C@@H](N(C)C)[C@@H]3[C@@H](O)[C@@H]21 (stereo not given in full)	?	-4%	?	i	i	6.3µM*
COc1ccc([C@H]2C[C@H](O)[C@@H](n3cc(-c4ccc(F)cc4)nn3)CN2Cc2cccs2)cc1	2.9µM*	.	4.6µM*	?	?	.
COc1ccccc1COCC(O)CNCCc1ccc(C(F)(F)F)cc1 (stereo not given)	-12%	12%	-15%	i	i	?
CC(C)(C)C1CCc2nc(NC(=O)c3cccc(Cl)c3)sc2C1 (stereo not given)	.	.	.	i	i	.
CCOc1ccc(-n2cc(-c3ccccc3)c3c(N4CCOCC4)ncnc32)cc1	?	?	?	i	i	2%
COC(=O)c1sccc1NC(=O)c1c(C)c(-c2cccc(Cl)c2)nc2ccccc12	3%	13%	-12%	10µM*	i	12%
Cc1ccc(CN(C)C(=O)c2cccc(S(=O)(=O)N3CCN(c4ccccc4)CC3)c2)cc1	-6%	-1%	-26%	18µM*	?	9%
CCOC(=O)C(=O)NNc1ccccc1C	0%	?	2%	i	i	-5%
Cc1cc(NC(=O)Nc2cccc(C(F)(F)F)c2)n(C)n1	7%	23%	0%	i	i	-6%

High-throughput results: PubChem BioAssay, National Center for Advancing Translational Sciences (NCATS)
